# Measurements from PubChem BioAssay (EPA / NIEHS).
# Records with an inconclusive call do not appear. Activity calls are given as the source filed them. Rule for the calls, unless noted: active = hit-call score of the fitted dose curve at least 0.9, where 1 is the maximum; inactive = score below 0.9.
# Experiments:
# [1] = IUF_NPC1b_proliferation_BrdU_72hr: Leibniz Research Institute for Environmental Medicine (IUF) 72-hour Neural Progenitor Cell Bromodeoxyuridine (BrdU) Proliferation Assay (NPC1b) (AID 2284207)
# Outline: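 Neural progenitor spheres of human fetal origin are treated for three days; BrdU added for the last 16 h is quantified by luminescence ELISA, with DMSO as baseline and EGF/FGF omission as positive control.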
# [2] = IUF_NPC1a_proliferation_area_72hr: Leibniz Research Institute for Environmental Medicine (IUF) 72-hour Neural Progenitor Cell Proliferation Area Assay (NPC1a) (AID 2284208)
# Outline: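 hNPC spheres (human fetal cortex, GW 16-19), one per poly-Hema U-bottom well; EGF+FGF medium; dosed day 0, no re-dosing; 72 h, 37C, 5% CO2; phase-contrast sphere area; DMSO = baseline; minus-GF = positive ctrl.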
# [3] = IUF_NPC1_viability_72hr: Viability Assessment at 72 hours in the Leibniz Research Institute for Environmental Medicine (IUF) Neural Progenitor Cell Proliferation Assay (NPC1) (AID 2284209)
# Outline: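 Alamar blue fluorescence (RFU) after 72 h exposure, normalized to DMSO baseline. hNPC spheres from GW 16-19 fetal cortex, single sphere per well in growth-factor medium; no compound renewal.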
# [4] = CCTE_Mundy_HCI_Cortical_Synap_Neur_Matur_NeuriteSpotCountPerNeuriteLength: CCTE's Synaptogenesis and Neurite Maturation Assay in rat cortical cells for Neurite Spot Count per Neurite Length, Mundy Lab (AID 2284210)
# Outline: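 Neurite-associated synapse density (synaptophysin puncta per unit neurite length) is measured by fluorescence high-content imaging in rat cortical cultures treated from DIV 7 and fixed at DIV 12, with DMSO as negative control.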
# [5] = CCTE_Mundy_HCI_Cortical_NOG_NeuriteLength: CCTE's Neurite Outgrowth Assay in rat cortical cells for Neurite Length, Mundy Lab (AID 2284213);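 for AC50: neurites imaged about 48 to 50 h after chemical exposure began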
# Outline: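 First, rat primary cortical cells were plated and, 2 h later, given test chemical as a 1/10 dilution. Finally, βIII-tubulin immunostaining enabled automated imaging of neurite length.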
# [6] = CCTE_Mundy_HCI_Cortical_Synap_Neur_Matur_NeuriteLength: CCTE's Synaptogenesis and Neurite Maturation Assay in rat cortical cells for Neurite Length, Mundy Lab (AID 2284214)
# Outline: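 Read-out: high-content imaging of MAP2-labelled neurites, with synaptophysin and Hoechst co-stain, in rat cortical cultures fixed at DIV 12. Activity fitted in positive direction relative to DMSO baseline.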
# [7] = CCTE_Mundy_HCI_Cortical_Synap_Neur_Matur_NeuriteSpotCountPerNeuron: CCTE's Synaptogenesis and Neurite Maturation Assay in rat cortical cells for Neurite Spot Count per Neuron Count, Mundy Lab (AID 2284215)
# Outline: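 Read-out: neurite-associated synaptophysin puncta per neuron, imaged by high-content analysis after MAP2, synaptophysin and Hoechst staining. Rat primary cortical cultures, dosed DIV 7 through DIV 12; DMSO served as baseline.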
# [8] = CCTE_Mundy_HCI_Cortical_Synap_Neur_Matur_SynapseCount: CCTE's Synaptogenesis and Neurite Maturation Assay in rat cortical cells for Synapse Count, Mundy Lab (AID 2284218)
# Outline: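 Read-out: synapse number per neuron, automated high-content imaging of fixed cells immunostained for MAP2 and synaptophysin plus Hoechst nuclei. Rat primary cortical cultures, AraC at DIV 5, chemical dosing DIV 7–12. Positive-direction fit relative to DMSO.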
# [9] = CCTE_Mundy_HCI_Cortical_Synap_Neur_Matur_CellBodySpotCount: CCTE's Synaptogenesis and Neurite Maturation Assay in rat cortical cells for Cell Body Spot Count, Mundy Lab (AID 2284223)
# Outline: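 Read-out: cell body-associated synaptophysin puncta per neuron, imaged after MAP2, synaptophysin and Hoechst staining. Rat cortical cells, AraC DIV 5, chemical dosing DIV 7, fixation DIV 12. Activity fitted in positive direction relative to DMSO baseline.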
# [10] = CCTE_Mundy_HCI_Cortical_NOG_NeuronCount: CCTE's Neurite Outgrowth Assay in rat cortical cells for Neuron Count, Mundy Lab (AID 2284236; active = hit-call score of the fitted dose curve at least 0.9, where 1 is the maximum;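 note: neurons counted by imaging betaIII-tubulin and Hoechst stained cortical cells; cells exposed to compound for about 48 hours before fixation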)
# Outline: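 Read-out: neuron number by high-content imaging of betaIII-tubulin (Alexa Fluor-488) and Hoechst-labelled rat primary cortical cells.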
# [11] = CCTE_Mundy_HCI_hNP1_Casp3_7: CCTE's Caspase-Glo 3/7 Assay in human neuroprogenitor cells for Apoptosis, Mundy Lab (AID 2284240)
# Outline: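 Neuroepithelial-lineage stem cells from WA09 embryonic cells were treated with chemicals after 40–44 h of culture. Twenty-four hours later, caspase-3/7 activation was detected luminescently after a 30 min room-temperature reagent step, with DMSO as baseline.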
# [12] = IUF_NPC2c_oligodendrocyte_migration_120hr: Leibniz Research Institute for Environmental Medicine (IUF) 120-hour Neural Progenitor Cell Migration Assay for Oligodendrocyte Migration (NPC2c) (AID 2284297);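 note: O4-positive oligodendrocyte migration distance divided by radial glia migration distance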
# Outline: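 hNPC spheres (GW 16-19 cortex), PDL/laminin, DMEM/F12 3:1 + 1% N2, 37C. Dosing day 0–5, half feed day 3, DMSO ≤0.1%. Fixed 120 h; O4 ICC + Hoechst, HCI. Readout: mean oligodendrocyte distance from sphere edge / radial glia distance.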
# [13] = IUF_NPC2a_radial_glia_migration_120hr: Leibniz Research Institute for Environmental Medicine (IUF) 120-hour Neural Progenitor Cell Migration Assay for Radial Glia Migration (NPC2a) (AID 2284298)
# Outline: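 Hoechst-stained nuclei imaged at 120 h; algorithm maps sphere core by densest nuclei, sets migration edge at density threshold, gives radial glia migration distance (um) per well vs DMSO. hNPC spheres (0.3 mm), PDL/laminin, DMEM/F12 3:1 + 1% N2.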
# [14] = IUF_NPC2a_radial_glia_migration_72hr: Leibniz Research Institute for Environmental Medicine (IUF) 72-hour Neural Progenitor Cell Migration Assay for Radial Glia Migration (NPC2a) (AID 2284299)
# Outline: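 Readout: mean of four manual brightfield measurements of radial glia migration distance (um) at 72 h. hNPC spheres (0.3 mm) exposed to 7 compound concentrations plus solvent control on PDL/laminin, 37C, 5% CO2; activity fitted relative to DMSO.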
# [15] = IUF_NPC2b_neuronal_migration_120hr: Leibniz Research Institute for Environmental Medicine (IUF) 120-hour Neural Progenitor Cell Migration Assay for Neuron Migration (NPC2b) (AID 2284300)
# Outline: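 hNPC spheres, PDL/laminin, DMEM:F12 3:1 + 1% N2, 37C/5% CO2; 7 concentrations + solvent control (DMSO ≤0.1%), 5 d exposure, half-feed day 3. Fix 120 h, TUBB3 ICC, HCI: mean neuron migration distance ÷ glia distance.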
# [16] = IUF_NPC3_neuronal_differentiation_120hr: Leibniz Research Institute for Environmental Medicine (IUF) 120-hour Neuronal Differentiation Assay (NPC3) (AID 2284301)
# Outline: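 Neuronal differentiation of primary human neural progenitors measured by high-content imaging: percent TUBB3+ of Hoechst+ nuclei within migrated area at 120 h, seven-point serial dilution plus solvent control, gain or loss relative to DMSO.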
# [17] = IUF_NPC2-5_cytotoxicity_72hr: Cytotoxicity Assessment at 72 hours in the Leibniz Research Institute for Environmental Medicine (IUF) Neural Progenitor Cell Migration and Differentiation Assay for Cytotoxicity (NPC2-5) (AID 2284306; active = hit-call score of the fitted dose curve at least 0.9, where 1 is the maximum;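 note: LDH release into supernatant measured by resorufin fluorescence marking membrane damage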)
# Outline: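 Primary human neural progenitor spheres migrate and differentiate on laminin. Compound is present from the start of differentiation, with DMSO kept at or below 0.1%. At 72 h, supernatant LDH is quantified fluorometrically, with values fitted in the positive direction.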
# [18] = IUF_NPC2-5_cytotoxicity_120hr: Cytotoxicity Assessment at 120 hours in the Leibniz Research Institute for Environmental Medicine (IUF) Neural Progenitor Cell Migration and Differentiation Assay (NPC2-5) (AID 2284307; active = hit-call score of the fitted dose curve at least 0.9, where 1 is the maximum)
# Outline: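 hNPC spheres on PDL/laminin, N2 medium, 37C; 7 concs + solvent control, DMSO ≤0.1%; 5-day exposure, half medium changed day 3. LDH in supernatant at 120 h, resazurin→resorufin fluorescence, gain-of-signal.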
# [19] = IUF_NPC2-5_cell_number_120hr: Cell Number Assessment at 120 hours in the Leibniz Research Institute for Environmental Medicine (IUF) Neural Progenitor Cell Migration and Differentiation Assay (NPC2-5) (AID 2284308);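 note: count of Hoechst-stained nuclei in migration zone around plated human neural progenitor spheres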
# Outline: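 Hoechst-stained nuclei within the migration area were counted by automated high content imaging after 120 h. Single hNPC spheres differentiated on poly-D-lysine/laminin in DMEM/F12 (3:1) with 1% N2, compound present throughout, DMSO ≤0.1%.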
# [20] = IUF_NPC2-5_viability_120hr: Viability Assessment at 120 hours in the Leibniz Research Institute for Environmental Medicine (IUF) Neural Progenitor Cell Migration and Differentiation Assay (NPC2-5) (AID 2284312)
# Outline: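 Human fetal (GW 16-19) neural progenitor spheres of 0.3 mm were plated on poly-D-lysine/laminin in N2 differentiation medium and exposed from day 0 for 120 h, with half-medium refresh at day 3. Viability was read as alamar blue resazurin-to-resorufin fluorescence against DMSO.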
smiles,measurement,setting,value
CC1(C)[C@@H](C=C(Cl)Cl)[C@@H]1C(=O)O[C@@H](C#N)c1ccc(F)c(Oc2ccccc2)c1,outcome,[1],inactive
same,outcome,[2],inactive
same,outcome,[3],inactive
same,outcome,[4],inactive
same,outcome,[5],inactive
same,outcome,[6],inactive
same,outcome,[7],inactive
same,outcome,[8],inactive
same,outcome,[9],inactive
same,outcome,[10],inactive
same,outcome,[11],inactive
same,outcome,[12],inactive
same,outcome,[13],inactive
same,outcome,[14],inactive
same,outcome,[15],inactive
same,outcome,[16],inactive
same,outcome,[17],inactive
same,outcome,[18],inactive
same,outcome,[19],inactive
same,outcome,[20],inactive
Cn1nc(C(F)(F)F)c(CS(=O)(=O)C2=NOC(C)(C)C2)c1OC(F)F,outcome,[1],inactive
same,AC50,[2],22.1 µM (active)
same,outcome,[3],inactive
same,outcome,[4],inactive
same,AC50,[5],66.8 µM (active)
same,AC50,[6],28 µM (active)
same,AC50,[7],9.92 µM (active)
same,outcome,[8],inactive
same,outcome,[9],inactive
same,outcome,[10],inactive
same,outcome,[11],inactive
same,outcome,[12],inactive
same,AC50,[13],33.8 µM (active)
same,outcome,[14],inactive
same,outcome,[15],inactive
same,AC50,[16],9.95 µM (active)
same,outcome,[17],inactive
same,outcome,[18],inactive
same,outcome,[19],inactive
same,outcome,[20],inactive
C/C(=C/C=C/[C@@H](C)C(=O)O)[C@H]1CN[C@H](C(=O)O)[C@H]1CC(=O)O,outcome,[1],inactive
same,outcome,[2],inactive
same,outcome,[3],inactive
same,outcome,[12],inactive
same,outcome,[13],inactive
same,outcome,[14],inactive
same,outcome,[15],inactive
same,outcome,[16],inactive
same,outcome,[17],inactive
same,outcome,[18],inactive
same,outcome,[19],inactive
same,outcome,[20],inactive
[O-][Cl+3]([O-])([O-])O,AC50,[1],0.171 µM (active)
same,outcome,[2],inactive
same,outcome,[3],inactive
same,outcome,[12],inactive
same,outcome,[13],inactive
same,outcome,[14],inactive
same,outcome,[15],inactive
same,outcome,[16],inactive
same,outcome,[17],inactive
same,outcome,[18],inactive
same,outcome,[19],inactive
same,outcome,[20],inactive
CC1(C)C(C=C(Cl)Cl)C1C(=O)O[C@H](C#N)c1cccc(Oc2ccccc2)c1 (stereo partly specified),AC50,[1],12.8 µM (active)
same,outcome,[2],inactive
same,outcome,[3],inactive
same,AC50,[4],15.6 µM (active)
same,AC50,[5],82 µM (active)
same,AC50,[6],11 µM (active)
same,AC50,[7],10.8 µM (active)
same,AC50,[8],10.9 µM (active)
same,AC50,[9],12 µM (active)
same,outcome,[10],inactive
same,AC50,[11],29.3 µM (active)
same,outcome,[12],inactive
same,outcome,[13],inactive
same,outcome,[14],inactive
same,outcome,[15],inactive
same,AC50,[16],0.851 µM (active)
same,outcome,[17],inactive
same,outcome,[18],inactive
same,outcome,[19],inactive
same,outcome,[20],inactive
CC(C)CC(C)c1sccc1NC(=O)c1cn(C)nc1C(F)(F)F (stereo unspecified),outcome,[1],inactive
same,outcome,[2],inactive
same,outcome,[3],inactive
same,outcome,[12],inactive
same,AC50,[13],10 µM (active)
same,outcome,[14],inactive
same,outcome,[15],inactive
same,outcome,[16],inactive
same,outcome,[17],inactive
same,outcome,[18],inactive
same,outcome,[19],inactive
same,outcome,[20],inactive
